Hit rate of the full screen: of about 5,500 compounds, about 2,000 (36%) were called active. Inconclusive results (about 18%) are left out. Cut-off read from the data, not from the text of the source: active = normalized growth mostly below about 0.91 (no sharp cut-off); inconclusive = no clear call, values can overlap the other calls; inactive = mostly above about 0.92. The list shows a part of the results.
Assay: chemical genetic growth profiling, strain panel (AID 1159580);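 note: tested at 20 µM; growth read once vehicle control cultures reached saturation at 30 °C; 1 = growth at the plate median or of vehicle wells; lower values mean less growth of the strain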
Conditions: growth OD

Measured: normalized growth

C[C@]12CCC(=O)C=C1CCC1C2CC[C@@]2(C)C1CC[C@@H]2O (some centres not stated)
inactive: S. cerevisiae deletion strains, locus YJR075W, strain HOC1, hits give low values 0.996 | S. cerevisiae deletion strains, locus YKL009W, strain mrt4, hits give low values 0.957 | S. cerevisiae deletion strains, locus YKL068W, hits give low values 1.03 | S. cerevisiae deletion strains, locus YKL085W, strain MDH1 (second series), hits give low values 1.01 | S. cerevisiae deletion strains, locus YKL085W, strain MDH1, hits give low values 1.01 | S. cerevisiae deletion strains, locus YKL160W, strain elf1, hits give low values 0.994 | S. cerevisiae deletion strains, locus YKL190W, strain CNB1, hits give low values 1.03 | S. cerevisiae deletion strains, locus YKR001C, strain vps1, hits give low values 1.03 | S. cerevisiae deletion strains, locus YKR026C, strain gcn3, hits give low values 1 | S. cerevisiae deletion strains, locus YKR091W, strain srl3, hits give low values 0.991 | S. cerevisiae deletion strains, locus YLL001W, strain dnm1, hits give low values 1 | S. cerevisiae deletion strains, locus YLL026W, hits give low values 0.992 | S. cerevisiae deletion strains, locus YLL041C, strain sdh2, hits give low values 0.99 | S. cerevisiae deletion strains, locus YLR027C, strain aat2, hits give low values 1 | S. cerevisiae deletion strains, locus YLR039C, strain RIC1, hits give low values 1.17 | S. cerevisiae deletion strains, locus YLR058C, strain SHM2, hits give low values 1.02 | S. cerevisiae deletion strains, locus YLR102C, strain apc9, hits give low values 1.03 | S. cerevisiae deletion strains, locus YLR113W, strain HOG1, hits give low values 0.99 | S. cerevisiae deletion strains, locus YLR221C, strain rsa3, hits give low values 0.988 | S. cerevisiae deletion strains, locus YLR258W, strain gsy2, hits give low values 0.993 | S. cerevisiae deletion strains, locus YLR262C, strain YPT6 (second series), hits give low values 0.98 | S. cerevisiae deletion strains, locus YLR262C, strain YPT6, hits give low values 1.18 | S. cerevisiae deletion strains, locus YLR268W, strain sec22, hits give low values 1.01 | S. cerevisiae deletion strains, locus YLR320W, strain mms22, hits give low values 0.946 | S. cerevisiae deletion strains, locus YLR330W, strain CHS5, hits give low values 1.02 | S. cerevisiae deletion strains, locus YLR342W, strain FKS1 (second series), hits give low values 0.983 | S. cerevisiae deletion strains, locus YLR342W, strain FKS1, hits give low values 0.985 | S. cerevisiae deletion strains, locus YLR357W, strain rsc2, hits give low values 1.02 | S. cerevisiae deletion strains, locus YLR370C, strain arc18, hits give low values 0.988 | S. cerevisiae deletion strains, locus YLR371W, strain rom2, hits give low values 1.02 | S. cerevisiae deletion strains, locus YLR384C, strain iki3, hits give low values 1 | S. cerevisiae deletion strains, locus YLR418C, strain cdc73, hits give low values 1.02 | S. cerevisiae deletion strains, locus YML016C, strain PPZ1, hits give low values 1.02 | S. cerevisiae deletion strains, locus YML032C, strain rad52, hits give low values 1.02 | S. cerevisiae deletion strains, locus YML120C, strain ndi1, hits give low values 0.981 | S. cerevisiae deletion strains, locus YML124C, strain tub3, hits give low values 1.03 | S. cerevisiae deletion strains, locus YMR058W, strain fet3, hits give low values 0.993 | S. cerevisiae deletion strains, locus YMR078C, strain ctf18, hits give low values 1.03 | S. cerevisiae deletion strains, locus YMR125W, strain sto1, hits give low values 0.99 | S. cerevisiae deletion strains, locus YMR129W, hits give low values 0.993 | S. cerevisiae deletion strains, locus YMR205C, strain PFK2, hits give low values 0.936 | S. cerevisiae deletion strains, locus YMR223W, strain ubp8, hits give low values 1.01 | S. cerevisiae deletion strains, locus YMR231W, strain pep5, hits give low values 0.999 | S. cerevisiae deletion strains, locus YMR263W, strain SAP30, hits give low values 1.04 | S. cerevisiae deletion strains, locus YMR307W, strain GAS1, hits give low values 1.23 | S. cerevisiae deletion strains, locus YNL067W, strain RPL9B, hits give low values 0.993 | S. cerevisiae deletion strains, locus YNL071W, strain lat1, hits give low values 0.976 | S. cerevisiae deletion strains, locus YNL128W, strain TEP1, hits give low values 1.02 | S. cerevisiae deletion strains, locus YNL153C, strain GIM3, hits give low values 1.02 | S. cerevisiae deletion strains, locus YNL183C, strain NPR1, hits give low values 0.988 | S. cerevisiae deletion strains, locus YNL209W, strain ssb2, hits give low values 1.01 | S. cerevisiae deletion strains, locus YNL233W, strain BNI4, hits give low values 1.04 | S. cerevisiae deletion strains, locus YNL248C, strain rpa49, hits give low values 1 | S. cerevisiae deletion strains, locus YNL250W, strain rad50, hits give low values 1.05 | S. cerevisiae deletion strains, locus YNL271C, strain bni1, hits give low values 1.02 | S. cerevisiae deletion strains, locus YNL298W, strain CLA4, hits give low values 1 | S. cerevisiae deletion strains, locus YNL307C, strain MCK1, hits give low values 0.989 | S. cerevisiae deletion strains, locus YNL322C, strain KRE1 (second series), hits give low values 0.993 | S. cerevisiae deletion strains, locus YNL322C, strain KRE1, hits give low values 1.02 | S. cerevisiae deletion strains, locus YNR049C, strain mso1, hits give low values 0.982 | S. cerevisiae deletion strains, locus YNR052C, strain pop2, hits give low values 0.989 | S. cerevisiae deletion strains, locus YOL006C, strain TOP1, hits give low values 0.971 | S. cerevisiae deletion strains, locus YOL012C, strain htz1 1.89 | S. cerevisiae deletion strains, locus YOL147C, strain pex11, hits give low values 1.03 | S. cerevisiae deletion strains, locus YOR001W, strain rrp6, hits give low values 0.995 | S. cerevisiae deletion strains, locus YOR061W, strain CKA2, hits give low values 1.02 | S. cerevisiae deletion strains, locus YOR069W, strain VPS5, hits give low values 1.01 | S. cerevisiae deletion strains, locus YOR070C, strain gyp1, hits give low values 0.988 | S. cerevisiae deletion strains, locus YOR080W, strain dia2, hits give low values 0.983 | S. cerevisiae deletion strains, locus YOR083W, strain WHI5, hits give low values 0.983 | S. cerevisiae deletion strains, locus YOR106W, strain vam3, hits give low values 0.96 | S. cerevisiae deletion strains, locus YOR136W, strain idh2, hits give low values 1.04 | S. cerevisiae deletion strains, locus YOR144C, strain elg1, hits give low values 1.03 | S. cerevisiae deletion strains, locus YOR184W, strain ser1, hits give low values 0.98 | S. cerevisiae deletion strains, locus YOR231W, strain MKK1, hits give low values 0.99 | S. cerevisiae deletion strains, locus YOR265W, strain rbl2, hits give low values 0.989 | S. cerevisiae deletion strains, locus YOR270C, strain vph1, hits give low values 0.936 | S. cerevisiae deletion strains, locus YOR290C, strain snf2, hits give low values 0.967 | S. cerevisiae deletion strains, locus YOR316C, strain cot1, hits give low values 1.03 | S. cerevisiae deletion strains, locus YPL051W, strain arl3, hits give low values 1 | S. cerevisiae deletion strains, locus YPL055C, strain LGE1, hits give low values 1.07 | S. cerevisiae deletion strains, locus YPL078C, strain atp4, hits give low values 0.997 | S. cerevisiae deletion strains, locus YPL106C, strain sse1, hits give low values 1.05 | S. cerevisiae deletion strains, locus YPL240C, strain hsp82, hits give low values 0.978 | S. cerevisiae deletion strains, locus YPL241C, strain CIN2, hits give low values 1.03 | S. cerevisiae deletion strains, locus YPL256C, strain CLN2, hits give low values 1.06 | S. cerevisiae deletion strains, locus YPR119W, strain clb2, hits give low values 1.02 | S. cerevisiae deletion strains, locus YPR141C, strain kar3, hits give low values 1.04 | S. cerevisiae deletion strains, locus YPR163C, strain tif3, hits give low values 1.04 | S. cerevisiae deletion strains, locus YPR167C, strain met16, hits give low values 1.03 | S. cerevisiae deletion strains, strain wtn01, hits give low values 0.989 | S. cerevisiae strains, strain wild type, hits give low values 1.01
